# Compound activity (PubChem BioAssay)
# esBAF inh = SWI/SNF esBAF complex inhibition | mouse ES cells, Bmi1-luciferase knock-in reporter, 24 h; 100% = twice the neutral-well signal | reporter increase, % at 12.5 µM | hit rate 2% among 350,000; in the data active = activation above about 40%; inconclusive = no clear call, values can overlap the other calls;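 also: 0% = median of the plate's neutral control wells and 100% = double that signal; a rise in the Bmi1 reporter signal indicates esBAF inhibition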
# AHR activator = activates the human aryl hydrocarbon receptor; P35869; AHR-responsive luciferase reporter cells, luminescence; activation, % at 5 µM; hit rate 2.5% among 320,000; AID 2796; in the data active = activation above about 47%;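 also: 0% = vehicle wells and 100% = reference agonist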
# Wnt bcat act = Wnt/beta-catenin pathway activation; hit rate 1.2% among 300,000; activation, % at 9.35 µM; AID 743398; Wnt/beta-catenin reporter cell assay, activator, plate reader; in the data active = activation above about 30%, passing the limit was not always enough; inconclusive = no clear call, values can overlap the other calls;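 also: 0% = neutral control wells and 100% = positive control wells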
# GAA850 FXN act = frataxin GAA850 promoter activation; HEK293 lucGAA850 FXN promoter luciferase reporter, 24 h; percent of 10 µM SAHA response; activation, % at 6 µM; hit rate 0.56% among 360,000; AID 540364;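 active = activation above the average of all compounds screened plus 3 SD, cutoff fixed separately per campaign, cut at about 7.5% in these data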;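 also: 0% = DMSO wells and 100% = 10 µM SAHA wells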
# MITF TRPM1 HTS = MITF TRPM1 promoter activation in melanoma cells; SK-MEL-5 TRPM1-promoter luciferase, 24 h; % of positive control, neutral wells = 0; activation, % at 12.5 µM; hit rate 0.75% among 300,000; AID 588334;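 active = mean activation of at least 80% with every replicate also reaching 80%; inconclusive = mean reaches 80% but some replicate falls short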;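 also: 0% = neutral control wells and 100% = parthenolide positive control wells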
# An asterisk follows results filed as active; ? = inconclusive; / = no result given. Most compounds without a hit are left out; they make up all but 4.2% or so of the library.
SMILES,esBAF inh,AHR activator,Wnt bcat act,GAA850 FXN act,MITF TRPM1 HTS
c1ccc2c(c1)ccc1nnc(SCc3ccc4c(c3)OCO4)n12,15.1,65.4*,1.0,3.2,35.4
COc1cccc(S(=O)(=O)N(C)C[C@@H]2Oc3ncc(C#CC(C)C)cc3C(=O)N([C@@H](C)CO)C[C@@H]2C)c1,-0.6,/,/,/,/
COc1ccc(S(=O)(=O)N(C)C[C@@H]2Oc3c(NS(=O)(=O)c4ccc(C)cc4)cccc3C(=O)N([C@H](C)CO)C[C@@H]2C)cc1,6.1,/,/,/,/
C[C@H](CO)N1C[C@H](C)[C@@H](CN(C)S(=O)(=O)c2ccccc2)OCCCC[C@H](C)Oc2ccc(NC(=O)c3ccccc3)cc2C1=O,3.4,/,/,/,/
CCN(CC)c1ccc(/C=N/Nc2nc3ccccc3[nH]2)c(O)c1,-14.3,51.1*,/,-11.1,-41.1
CCc1cccc(NC(=O)c2sc3nc4n(c(=O)c3c2C)CCC4)c1,62.8*,2.2,14.1,2.9,95.0*
COc1cccc(C2N(c3cccc(Cl)c3)C(=O)C3CCCN32)c1 (configuration not stated),-2.3,2.7,-2.0,1.5,-3.2
Cc1ccc(OCCSc2ncnc3nc[nH]c23)cc1,/,1.1,/,7.5,90.4*
O=C(/C=C/Nc1ccc(F)cc1F)c1ccco1,-31.8,40.9,0.5,1.9,0.7
Cn1cc(/C=N/NC(=O)c2cccc([N+](=O)[O-])c2)c2ccccc21,-8.6,68.8*,-0.8,-2.1,-3.6
O=[N+]([O-])c1ccc(COc2cccc3cccnc23)cc1,82.9*,-1.4,13.2,3.6,93.4*
O=C(Cn1nnc(-c2ccccc2Cl)n1)NCc1ccc2c(c1)OCO2,0.8,64.0*,-0.6,0.7,/
O=C(N/N=C/c1ccc(Cl)cc1Cl)c1cccc(F)c1,63.4*,-2.7,38.5*,2.5,138.4*
CC(C)(C)C1=CC(=O)C(=O)C(C(C)(C)C)=C1,7.1,-1.8,/,10.7*,-67.0
O=C(NNC(=O)c1ccc(NC(=O)c2ccccc2)cc1)c1ccc(F)cc1,-5.5,0.9,-1.1,0.9,-7.8
Cc1ccc2c(CN3CCC(C)CC3)cc(=O)oc2c1C,?,/,3.7,2.9,93.5*
Cc1cc(NC(=O)c2ccco2)sc1C,29.4,4.5,62.4*,3.0,103.6*
O=C(CCSc1ccc(Cl)cc1)N1CCOCC1,42.0*,2.3,24.9,-0.7,/
COc1ccc2[nH]c3c(c2c1)CCn1c-3nc2ccccc2c1=O,-13.7,16.6,40.8*,1.7,28.2
Cc1cccc(-n2ncc3c(NCc4cccnc4)ncnc32)c1,87.9*,32.5,21.4,4.4,67.1
Cc1nn(C)cc1C(=O)NNC(=S)Nc1ccccc1,4.6,2.7,-1.0,5.8,38.5
O=C(N[C@@H]1CC[C@@H](CCNC(=O)C2CCOCC2)O[C@@H]1CO)c1ccccn1,5.8,/,/,/,/
Fc1ccccc1-c1nc(-c2ccncc2)no1,?,15.9,55.4*,4.2,/
CCCCc1cc2c(c(NC(=O)CC)n1)c(=O)oc1ccccc12,/,/,-0.5,2.6,-8.9
Cc1noc(C)c1S(=O)(=O)N(C)C[C@H]1Oc2ccc(NC(=O)Nc3ccc4c(c3)OCO4)cc2CC(=O)N([C@@H](C)CO)C[C@H]1C,-2.7,/,/,/,/
SMILES,esBAF inh,AHR activator,Wnt bcat act,GAA850 FXN act,MITF TRPM1 HTS
COC(=O)CN1C(c2ccc(OC)cc2)=Nc2ccc(Cl)cc2C1c1ccccc1 (configuration not stated),/,10.7,/,4.2,-2.7
COc1ccc(OC)c(CCNC(=O)CC2Oc3ccccc3NC2=O)c1 (configuration not stated),0.9,52.3*,-7.2,0.1,-14.8
CC(C)NC(=O)Nc1ccc2c(c1)C(=O)N([C@H](C)CO)C[C@H](C)[C@H](CN(C)S(=O)(=O)c1ccc(Cl)cc1)OCCCC[C@H](C)O2,-0.6,/,/,/,/
C[C@@H]1CN([C@@H](C)CO)C(=O)CCCn2cc(nn2)CO[C@@H]1CN(C)C,3.1,/,/,/,/
CC(C)CC#Cc1cnc2c(c1)C(=O)N([C@H](C)CO)C[C@@H](C)[C@H](CN(C)C(=O)Cc1cccnc1)O2,0.1,/,/,/,/
C[C@H](CO)N1C[C@H](C)[C@H](CN(C)CC2CC2)Oc2c(NS(=O)(=O)c3cccs3)cccc2C1=O,-2.3,/,/,/,/
Cc1nn(-c2ccc(F)cc2)c2nc(N)c(C#N)c(-c3cccs3)c12,13.7,65.4*,-6.1,-1.4,/
COc1ccc(S(=O)(=O)N(C)C[C@H]2OCCCC[C@@H](C)Oc3ccc(NC(=O)Nc4ccccc4)cc3C(=O)N([C@@H](C)CO)C[C@H]2C)cc1,0.4,/,/,/,/
CCOc1ccc(Br)cc1C(=O)N/N=C/c1cccnc1,-0.8,66.5*,-5.3,-0.9,3.0
CO[C@H]1CN(C)C(=O)c2cc(NC(=O)Nc3cc(F)ccc3F)ccc2OC[C@H](C)N(C(=O)c2cnccn2)C[C@@H]1C,4.6,/,/,/,/
Cc1cc(C(=O)O)ccc1-n1c(C)cc(/C=C2\SC(=O)NC2=O)c1C,2.3,-0.9,8.8,2.0,/
O=C(Cn1cccc1C(=O)c1ccccc1)NCc1ccccc1Cl,55.7*,10.7,12.9,2.3,41.2
O=C(CCCc1ccccc1)Nc1ccccn1,30.6,0.4,6.0,5.3,40.4
CC1CCC2(CC1)NC(=O)N(NC(=O)c1cccs1)C2=O (configuration not stated),-4.2,-0.5,-0.2,0.8,9.7
CNS(=O)(=O)c1cc(NC(=O)c2cccc3cccnc23)ccc1C,24.8,38.6,9.7,1.1,14.9
COc1ccc(CCn2c(SCCN3CCCCC3)nc3ccccc3c2=O)cc1OC,-7.8,-2.7,-1.1,3.9,17.1
Cc1ccc(C)n1-c1nccc(-c2cccs2)n1,10.1,35.6,18.5,1.9,-12.4
CCCc1cc(C(=O)NCc2cccnc2)no1,2.6,6.2,2.6,0.3,-9.4
Cc1ccc(S(=O)(=O)Nc2cccc3c2O[C@H](CN(C)Cc2ccccc2)[C@@H](C)CN([C@@H](C)CO)C3=O)cc1,2.5,/,/,/,/
CC(C)C(=O)Nc1cccc(-c2csc(-c3ccccc3)n2)c1,27.9,68.1*,-1.7,4.1,65.8
C/C(NC(=O)c1cccs1)=C1\C(=O)C[C@@H]2[C@H]1C2(C)C,43.6*,-1.4,29.4,3.4,74.3
O=[N+]([O-])c1ccc(-c2ccc(/C=N/O)o2)cc1,/,6.2,20.2,1.0,/
O=C(N/N=C/C(Br)=C/c1ccccc1)C(O)c1ccccc1 (configuration not stated),/,8.3,11.1,5.9,/
Cc1cc(OCc2cc(C(=O)N3CCCCCC3)no2)cc(C)c1Cl,48.0*,6.7,34.7*,3.2,?
Cc1cc(Cl)ccc1OCC(=O)Nc1ccccc1CO,42.4*,43.6,16.7,1.9,37.1
CCOc1ccc(Nc2nc3ccccc3n2C)cc1,51.8*,0.7,26.9,5.8,95.0*
COc1ccc(S(=O)(=O)Nc2ccc3c(c2)C(=O)N([C@@H](C)CO)C[C@H](C)[C@@H](CN(C)S(=O)(=O)c2cccs2)OCCCC[C@H](C)O3)cc1,0.9,/,/,/,/
COc1ccc(CNC(=O)CCc2nc(-c3ccccc3F)no2)c(OC)c1,-1.2,49.0*,/,0.1,-12.0
Cc1ccc(C2=NS(=O)(=O)N(C)C(C(=O)Nc3ccc4c(c3)OCO4)=C2)cc1,26.5,52.8*,4.0,0.3,6.0
